The supplement of paper PMC6555819

What follows are sequences tested on VDR:RXRa (NR concentration 270 nM, RXRa partner concentration 90 nM) (assay: PBM binding z-score (relative to random genomic background probes); higher = stronger binding; sequences stand for … in GC…GCGATTGACAGCGTAGAATGAAGG).
Experimental: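 Protein-binding microarray (Agilent 4x180K custom design, double-stranded 60-nt probes: 5' GC cap, 34-nt variable region, 24-nt constant primer region; full probe sequence given). Purified or IVT nuclear receptor:RXRα heterodimers (3:1 NR:RXRα, mostly 270:90 nM) or homodimers were incubated for 1 h in PBS with 2% milk and no ligand, then detected with Alexa488 antibodies. Fluorescence from o1-orientation probes (~5 replicates averaged) was converted to z-scores against 500 random hg19 background probes. Variable regions are seed direct-repeat (DR0–DR5) sites, all their single-nucleotide variants and half-site ablations.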

Question: How did the PBM binding z-score turn out when CCAGACAAGTGAGAAGGTAACTCAGCCTCGATTA was run?
Answer: Its PBM binding z-score is 0.143.

Question: How did the PBM binding z-score turn out when CCGAGTAGGTTTTGGGGCATTCAGGCAACGGTGA was run?
Answer: Its PBM binding z-score is -0.239.

Question: For TAGCCTAGATCATGGGCCAGTATACCACGCGAAC, which PBM binding z-score is on record?
Answer: The PBM binding z-score was -0.59.

Question: How did the PBM binding z-score turn out when CATACAGGGTCAGCTCGGCCAGAGTAGGGACGGC was run?
Answer: The PBM binding z-score was 3.32.

Question: For TTACCAAGGTGAAAGGTCCTTGATGCACGCCTTG, which PBM binding z-score is on record?
Answer: The PBM binding z-score was 0.75.

Question: For ATCGAAAGGTCGTAAGGTGAGTATACAGAAAGGC, which PBM binding z-score is on record?
Answer: The PBM binding z-score was 3.26.

Question: AATACAGGGGCACTAGGCCAGAGTAGGTACGAAT was tested. Which PBM binding z-score did it give?
Answer: The PBM binding z-score was 0.171.

Question: Which PBM binding z-score does the source give for CATAGCAGGCCAGGGTCACTCAAGCATTTCGCTT here?
Answer: The PBM binding z-score was 2.92.

Question: How did the PBM binding z-score turn out when CGAACTAGGTCAGAACACGACAGTGAAGGATGAT was run?
Answer: The PBM binding z-score was 0.217.

Question: How did the PBM binding z-score turn out when TCTCGGGGGACACGAAGGTCAGAGCTTTCCAGAG was run?
Answer: Its PBM binding z-score is 3.72.

Question: With CAAACTATGTCAAAGGTCAAAGTCGAGCCAACCA as the sequence, how does the PBM binding z-score read?
Answer: The PBM binding z-score was 5.41.

Question: Which PBM binding z-score does the source give for GCGACTGGGTCAAAGCAGGTTACCATAAGGTTGG here?
Answer: The PBM binding z-score was 3.06.

Question: With ACTAGCAGGCCTAGGGTCACTCAAGATTAGTCCG as the sequence, how does the PBM binding z-score read?
Answer: Its PBM binding z-score is 2.03.

Question: With CCTGCTAGGTCATGGACAGCTAATCTACAGTATG as the sequence, how does the PBM binding z-score read?
Answer: The PBM binding z-score was 1.56.

Question: Which PBM binding z-score does the source give for AGAATGAGGTTACCAAAGATCATGGAAACGCTTG here?
Answer: Its PBM binding z-score is 1.79.

Question: With GCGACTCGGGCATCAGCAGGTTACCATAACTTAA as the sequence, how does the PBM binding z-score read?
Answer: Its PBM binding z-score is -0.42.

Question: With CATACAGGGTCAGCCAGGCCAGAGTAGGGACGGC as the sequence, how does the PBM binding z-score read?
Answer: The PBM binding z-score was 4.58.

Question: With ACTATTAGTTGTCTTAGGGCAACCGATACGACGC as the sequence, how does the PBM binding z-score read?
Answer: The PBM binding z-score was -0.0128.

Question: With TCTATGAGTTGATTAGGGCAACCGAAACAGCGGA as the sequence, how does the PBM binding z-score read?
Answer: The PBM binding z-score was 0.54.

Question: Which PBM binding z-score does the source give for GCTATTAGTTGAAAGGGCAACCTAATGATTCTCG here?
Answer: Its PBM binding z-score is 0.478.

Question: How did the PBM binding z-score turn out when CCGACTGGGGCAAGGTTACGATAACGCACAGCCA was run?
Answer: Its PBM binding z-score is 0.0294.

Question: ATATGTAGGTTTGCTGGGGTCATTCAGACTAGGC was tested. Which PBM binding z-score did it give?
Answer: Its PBM binding z-score is 5.56.

Question: Which PBM binding z-score does the source give for GTACAAAGGTGAATAGGTCGTTGATGAGTAGGCG here?
Answer: The PBM binding z-score was 2.18.

Question: For TCTATTGGTTGATTAGGGCAACCGAAACAGCGGA, which PBM binding z-score is on record?
Answer: Its PBM binding z-score is 0.547.

Question: How did the PBM binding z-score turn out when ACTAGCACGCCAAGGGTCACTCAAGATTAGTCCG was run?
Answer: Its PBM binding z-score is 2.97.

Question: Which PBM binding z-score does the source give for TTACCAAGGTGAAAGCTCGTTGATGCACGCCTTG here?
Answer: The PBM binding z-score was -0.288.

Question: Which PBM binding z-score does the source give for CGAACTAGGTCATTGACAGGACATTGAATAGTAA here?
Answer: Its PBM binding z-score is 3.1.

Question: For CCTACTGGGCCTTTCAGAGGTCATTGATCATATG, which PBM binding z-score is on record?
Answer: The PBM binding z-score was 3.36.

Question: How did the PBM binding z-score turn out when CCTCGGAGGACACAAGGTCAGAGCTGTCCGCTTT was run?
Answer: Its PBM binding z-score is 1.88.

Question: For GTACCAAGGTGAATAGGTCGTTCATGAGTAGGCG, which PBM binding z-score is on record?
Answer: The PBM binding z-score was 1.06.

Question: How did the PBM binding z-score turn out when CTCGAAAGGTCGGTTGAGTTGAGTATACGGATAA was run?
Answer: The PBM binding z-score was 3.45.

Question: Which PBM binding z-score does the source give for TTACCAAGATGAAAGGTCGTTGATGCACGCCTTG here?
Answer: The PBM binding z-score was 1.69.

Question: Which PBM binding z-score does the source give for TAGCCTAGGTCAGATCGGGCCAGCATACGCTATA here?
Answer: The PBM binding z-score was 0.584.

Question: With ACAGACAGGTAATGAAGGTAACTCAGGCTATCAT as the sequence, how does the PBM binding z-score read?
Answer: Its PBM binding z-score is 0.244.

Question: ATATGTAGGTTCAGGGTCATTCAGGTTGGTTCGC was tested. Which PBM binding z-score did it give?
Answer: Its PBM binding z-score is 6.03.

Question: For GGAACGAGGGCATTGGAGTTGATAGCATGGCGAT, which PBM binding z-score is on record?
Answer: Its PBM binding z-score is 2.6.

Question: For ATCTCTAGGTATGACTCAGTTCAGTGAAGAACGC, which PBM binding z-score is on record?
Answer: The PBM binding z-score was 1.01.

Question: Which PBM binding z-score does the source give for GGAACGAGGGAAAGTTGATAGCAGAGTTTGATGG here?
Answer: Its PBM binding z-score is -0.524.

Question: With CCGAGTAAGTTATGGGGCATTCAGGCAACGGTGA as the sequence, how does the PBM binding z-score read?
Answer: The PBM binding z-score was -0.346.

Question: How did the PBM binding z-score turn out when TCTGCCAGGTCAACGATGGTCAGCTAATCTGCTA was run?
Answer: The PBM binding z-score was 2.49.
